Most compounds without a hit are left out; they make up all but 3% or so of the library.
Mcl1 Bid PPI: Mcl-1/Bid binding inhibitors, primary screen, biochemical, TR-FRET, 1536-well | Induced myeloid leukemia cell differentiation protein Mcl-1 (Homo sapiens), Q07820 | TR-FRET Mcl-1/Bid-Dy647 peptide binding | inhibition, % at 21.7 µM | actives 0.97% (n = 220,000);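 active = compounds that cut the binding signal by more than half at the single screening dose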;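 also: His-tagged Mcl-1 with europium anti-His antibody binding Bid BH3 peptide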
Target sequence (Q07820 whole entry, looked up): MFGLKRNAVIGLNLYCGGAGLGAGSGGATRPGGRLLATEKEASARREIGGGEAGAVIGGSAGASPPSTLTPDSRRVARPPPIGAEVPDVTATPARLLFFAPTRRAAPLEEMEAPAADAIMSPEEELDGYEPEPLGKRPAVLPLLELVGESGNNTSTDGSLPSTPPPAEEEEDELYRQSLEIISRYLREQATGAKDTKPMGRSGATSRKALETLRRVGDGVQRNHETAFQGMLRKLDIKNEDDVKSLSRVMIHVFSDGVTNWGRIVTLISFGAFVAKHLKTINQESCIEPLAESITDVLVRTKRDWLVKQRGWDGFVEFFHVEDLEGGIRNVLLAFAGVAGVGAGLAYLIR
14-3-3 Bad inh: inhibitors of 14-3-3 zeta/Bad binding, primary screen, biochemical, TR-FRET, bovine 14-3-3 zeta. TR-FRET 14-3-3zeta/Dy647-pBad peptide displacement, 1 h. actives 0.71% (n = 220,000). inhibition, % at 21.7 µM;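 active = inhibition above about 70%, limit read from the data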
Target sequence (P63103 whole entry, looked up): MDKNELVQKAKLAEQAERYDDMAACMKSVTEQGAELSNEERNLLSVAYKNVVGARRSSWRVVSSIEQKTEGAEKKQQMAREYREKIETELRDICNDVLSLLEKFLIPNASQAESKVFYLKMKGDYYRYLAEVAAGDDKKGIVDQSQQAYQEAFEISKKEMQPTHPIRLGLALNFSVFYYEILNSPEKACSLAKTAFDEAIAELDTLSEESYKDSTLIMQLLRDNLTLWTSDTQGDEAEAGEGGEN
Mcl1-Noxa inh: Mcl-1/Noxa binding inhibitors, primary screen, biochemical, TR-FRET, 1536-well | Induced myeloid leukemia cell differentiation protein Mcl-1 (Homo sapiens), Q07820 | TR-FRET Mcl-1/Noxa peptide binding, 2 h | inhibition, % at 21.7 µM | actives 1.5% (n = 220,000) | AID 1022, 2008;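 active = compounds that cut the protein-peptide binding signal by more than 50% relative to plate controls in a single-dose test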;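 also: His-tagged Mcl-1 with rhodamine Noxa BH3 peptide and terbium anti-His antibody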
Mcl-1 Bim block: inhibitors of Bim peptide binding to Mcl-1, primary screen, biochemical, bead-based flow cytometry, multiplex; inhibition, % at 10 µM; actives 0.1% (n = 190,000); Bim peptide-Mcl-1 binding; Induced myeloid leukemia cell differentiation protein Mcl-1 (Homo sapiens), Q07820; in the data active = inhibition above about 40%
Arbovirus anti: antivirals against arbovirus infection, primary screen, cell-based, full library, 10K replicate subset. arbovirus infection cell-based antiviral screen. inhibition, % at 10 µM. actives 0.37% (n = 200,000). AID 1251, 2008; in the data active = inhibition above about 30%
Large screens that a line does not name were inactive; [ ] = remark or other dose.

CCNc1ccc(Br)cc(C(=O)/C=C/c2ccc(Cl)cc2Cl)c1=O	Mcl1-Noxa inh 95.6
Cc1c(Cc2ccccc2)c(=O)oc2c(O)c(O)ccc12	Mcl1-Noxa inh 88
O=C(O)c1cnc(-c2ccccc2)nc1Sc1ccccc1Cl	Arbovirus anti 43
CCN(CC)CCCNCC(=O)Nc1ccc2c(c1)CCC2	none
C/C=C\C=C/C(=O)Nc1cccc(C2=NOC3(C2)C[C@H](C(N)=O)N(C(=O)c2ccc(OC)cc2)C3)c1 (some centres undefined)	Mcl1-Noxa inh 62.6 (no result: Mcl-1 Bim block, Arbovirus anti)
Cc1nc(SCC(O)CCl)c([N+](=O)[O-])[nH]1 (centres undefined)	none
C/C=C(\C)CN1CCN(c2ccccc2)CC1	14-3-3 Bad inh 74
O=C(COC(=O)/C=C/c1cccs1)Nc1cccc(S(=O)(=O)N2CCCC2)c1	none
O=C(/C=C/c1ccc(Br)cc1)N1CCN(c2cccc(C(F)(F)F)c2)CC1	Mcl1 Bid PPI 61
COc1cc(/C=N/NC(=O)c2ccc(CSc3nncn3C)cc2)cc(OC)c1O	Mcl1-Noxa inh 55.1
[O-]/C(=C(\C(=S)Nc1cccc2ccccc12)[n+]1ccccc1)c1cccs1	14-3-3 Bad inh 84
COc1ccccc1N1CCN(CC(=O)NCC2CCCO2)CC1 (centres undefined)	14-3-3 Bad inh 75.5
COc1ccc(/C=N/NC(=O)c2ccc(O)cc2O)cc1CSc1ccccn1	Mcl1-Noxa inh 98.2
COCCCN=Cc1c(-c2ccccc2)[nH]n(-c2nc3ccccc3s2)c1=O	none (no result: Mcl-1 Bim block, Arbovirus anti)
O=C(O)c1ccc(N=Nc2c(O)[nH]c3cc(Cl)ccc23)cc1	Mcl1-Noxa inh 62 (no result: Mcl-1 Bim block, Arbovirus anti)
Cc1ccc(Nc2nnc(SCC(=O)NC3CCS(=O)(=O)C3)s2)c(C)c1 (centres undefined)	none
C#CCOCCOCCOCCNc1nc(N2CCN(C(=O)Cn3cc(CCCN=C(N)N)nn3)CC2)nc(N2CCN(C(=O)Cn3cc(CCCN=C(N)N)nn3)CC2)n1	Mcl1 Bid PPI 58, 14-3-3 Bad inh 88
CCOC(=O)CC(NC(=O)Cc1ccc(F)cc1)c1ccccc1Cl (centres undefined)	none
CCSC1=NC2(CCCCC2)Nc2sc3c(c21)CCCC3	Mcl1 Bid PPI 74.4
CC(=O)C1=C(C)NC(SCC(N)=O)=C(C#N)C1c1cccnc1 (centres undefined)	Mcl1 Bid PPI 97.5
CCN1CCN(CC(=O)Nc2nc3ccc(OC)cc3s2)CC1	14-3-3 Bad inh 78.6[fluorescence artefact?]
CCOC(=O)c1ccc(Nc2ccc(-c3ccc(OC)c(OC)c3)nn2)cc1	14-3-3 Bad inh 80.7
Nc1c(S(=O)(=O)c2cccs2)c2nc3ccccc3nc2n1/N=C/c1cccc(O)c1	Mcl1-Noxa inh 73
CCOC(=O)c1cc(-c2ccccc2)sc1NC(=O)COC(=O)c1cccc(S(N)(=O)=O)c1	14-3-3 Bad inh 73
O=C(CSc1nncs1)NC(=O)NC1CCCC1	none
COc1ccc(CCN(C(=O)c2cccc(F)c2)C2CC(=O)N(c3ccc(OC)cc3)C2=O)cc1 (centres undefined)	none
CCOc1cccc(/C=N/NC(=S)Nc2ccccc2[N+](=O)[O-])c1O	none
O=C(N/N=C\c1cc(Cl)ccc1O)c1ccc(S(=O)(=O)N2CCCCC2)cc1	none
Nc1nc2nccc(-c3cccnc3)n2n1	none
Clc1cc(Br)ccc1OCCn1ccnc1	14-3-3 Bad inh 78
Cc1noc(C)c1-c1nc(CSc2ccccc2)no1	none (no result: Mcl-1 Bim block, Arbovirus anti)
COc1cc(C(=O)CCN2CCC(c3ccccc3)C2)cc(OC)c1OC (centres undefined)	none
COc1ccc(C(CCN2CCOCC2)c2c(O)cc(OC)cc2OC)cc1 (centres undefined)	none (no result: Mcl-1 Bim block, Arbovirus anti)
O=C1OCC2=C1C(c1ccccc1)CC(=O)N2c1ccc(F)cc1 (centres undefined)	none
Cc1ccc(C(C)C)c(OCc2ccc(C(=O)N/N=C/c3ccc(O)cc3O)cc2)c1	Mcl1 Bid PPI 51.6, Mcl1-Noxa inh 86.3
O=C(c1ccoc1)N1CCC(CO)(CCc2ccccc2)CC1	none
c1ccc2[nH]c(NCc3ccc4c(c3)OCO4)nc2c1	none
Oc1ccc(/C=N/n2cc(-c3ccccc3)[nH]c2=S)cc1	Mcl1-Noxa inh 73
COc1ccc2c(c1O)-c1ccccc1CCN(C)C2	none
CCCCCCCCCCCCS(=O)(=O)CCC(=O)O	none (no result: Mcl-1 Bim block, Arbovirus anti)
Oc1c(C(c2ccc(Cl)cc2)N2CCCC2)cc(Cl)c2cccnc12 (centres undefined)	Mcl1 Bid PPI 73
CCOC(=O)NC(=S)Nc1c(C)n(C)n(-c2ccccc2)c1=O	none
C=CCn1c(SCC(=O)Nc2ccc(-c3nc4ccc(C)cc4s3)cc2)nnc1-c1ccccc1	Mcl1 Bid PPI 65.5, 14-3-3 Bad inh 91.9[fluorescence artefact?], Mcl1-Noxa inh 70.0
O=C(O)c1ccc(N/N=C/c2ccc(-c3cccc(Cl)c3)o2)cc1	none (no result: Mcl-1 Bim block, Arbovirus anti)
Cc1ccc(/C=N/n2cc(-c3ccccc3)[nH]c2=S)s1	Mcl1-Noxa inh 54
Nc1ccc2c(c1)-c1ccccc1S(=O)(=O)N2	Mcl1-Noxa inh 52.5
C/C=C\C=C/C(=O)Nc1cccc(C2=NOC3(C2)C[C@@H](C(N)=O)N(C(=O)c2ccc(Cl)cc2)C3)c1 (some centres undefined)	none (no result: Mcl-1 Bim block, Arbovirus anti)
CC(=O)Nc1ncc2c(n1)CC(c1ccco1)CC2=O (centres undefined)	none
Cc1ccc(P(=O)(CSC(=N)N)c2ccc(C)cc2)cc1	none
N#Cc1c(-c2ccccc2)nc(-c2ccccc2)nc1N1CCOCC1	Mcl1 Bid PPI 50.9
O=C(N/N=C/c1ccco1)c1ccc(N2CCCC2=O)cc1	Mcl1 Bid PPI 93.4
Cc1cc(-c2csc(NC(=O)c3ccc(=O)n(C)n3)n2)c(C)n1CC1CCCO1 (centres undefined)	Mcl1-Noxa inh 53.9
COc1ccc2nc(/C(C#N)=C\c3ccc(Oc4ccc([N+](=O)[O-])cn4)cc3)[nH]c2c1	Mcl1 Bid PPI 57.9, Mcl1-Noxa inh 72.5
O=C(c1ccncc1)N1CCN(c2cccc(C(F)(F)F)c2)CC1	Mcl1-Noxa inh 57
Cc1c(Cl)cccc1NS(=O)(=O)c1ccc2c(c1)C1C=CCC1C(c1ccc(C(=O)O)cc1)N2 (centres undefined)	Mcl1 Bid PPI 100, 14-3-3 Bad inh 91, Mcl1-Noxa inh 103

Assay outcomes from PubChem BioAssay.
